Peptide text beside a SMILES is read from it.
Biological target: Mitogen-activated protein kinase 7 (Homo sapiens) (UniProt Q13164)
Test: Gal4-ERK5 driven luciferase induction – cell-based, HTS, primary screen (AID 1508626);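 further: luciferase driven by Gal4-ERK5 fusion binding five Gal4 sites before minimal TATA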
Details: HeLa Gal4-ERK5 transactivation, 18 h, at 5 µM, active compounds read high;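 active means luciferase signal above three times the same-plate solvent-only control wells; inactive means the rest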

Sequence of Mitogen-activated protein kinase 7 (Homo sapiens) (Q13164 whole entry, looked up, the tested form may be a part): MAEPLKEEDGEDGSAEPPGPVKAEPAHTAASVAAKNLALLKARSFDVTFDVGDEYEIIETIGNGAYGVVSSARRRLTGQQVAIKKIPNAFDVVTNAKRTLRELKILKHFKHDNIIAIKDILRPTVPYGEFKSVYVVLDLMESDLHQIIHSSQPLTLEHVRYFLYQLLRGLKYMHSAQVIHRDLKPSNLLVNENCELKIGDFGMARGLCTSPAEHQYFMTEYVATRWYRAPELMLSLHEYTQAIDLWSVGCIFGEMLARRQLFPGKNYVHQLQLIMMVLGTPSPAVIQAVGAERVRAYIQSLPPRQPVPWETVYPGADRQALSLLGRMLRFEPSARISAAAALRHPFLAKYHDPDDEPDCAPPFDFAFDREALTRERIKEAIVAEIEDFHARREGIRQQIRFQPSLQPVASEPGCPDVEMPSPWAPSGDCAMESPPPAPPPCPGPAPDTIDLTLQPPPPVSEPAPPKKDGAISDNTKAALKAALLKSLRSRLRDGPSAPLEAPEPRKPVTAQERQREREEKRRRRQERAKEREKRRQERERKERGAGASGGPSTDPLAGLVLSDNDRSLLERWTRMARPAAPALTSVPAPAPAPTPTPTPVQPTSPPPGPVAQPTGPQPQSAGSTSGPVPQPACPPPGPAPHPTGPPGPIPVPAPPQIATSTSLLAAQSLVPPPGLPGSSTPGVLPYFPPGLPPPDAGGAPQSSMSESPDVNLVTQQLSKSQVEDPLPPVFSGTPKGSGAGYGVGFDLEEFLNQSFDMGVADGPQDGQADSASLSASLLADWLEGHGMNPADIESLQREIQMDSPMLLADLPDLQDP

Luciferase signal, inactive:
CCOC(=O)c1ccc(N)cc1 112 AU, O=C1c2cccc(O)c2C(=O)c2c(O)cccc21 176 AU, O=C1c2ccccc2C(=O)C1c1ccccc1 52 AU, CCn1cc(C(=O)O)c(=O)c2cnc(N3CCCC3)nc21 80 AU, CCN(CC)CCNC(=O)c1cc(Br)c(N)cc1OC 60 AU, CC(=O)Nc1ccc(S(=O)(=O)Nc2ccc([N+](=O)[O-])cc2)cc1 24 AU, COc1ccc(CN(CCN(C)C)c2ncccn2)cc1 60 AU, CC(Cc1cccc(C(F)(F)F)c1)NCCOC(=O)c1ccccc1 (centres undefined) 84 AU, CC(=O)Oc1cccc(O)c1 20 AU, CC(C)N=C(N)/N=C(\N)Nc1ccc(Cl)cc1 84 AU, Nc1cc(-c2ccncc2)c[nH]c1=O 104 AU, OCC(O)CN1CCN(c2ccccc2)CC1 (centres undefined) 48 AU, Oc1c(I)cc(I)c2cccnc12 16 AU, O=C(O)c1cc(=O)c2ccccc2o1 52 AU, O=C1C(O)=C(O)C(=O)C(O)=C1O 20 AU, Cc1cc(=O)n(-c2ccccc2)n1C 116 AU, CCCCCCOc1ccccc1C(N)=O 48 AU, NC(=O)c1ccccc1O 56 AU, Cc1cc(-c2ccccc2)nnc1NCCN1CCOCC1 48 AU, CCCCOc1ccc(CC(=O)NO)cc1 44 AU, CCN(CC)CCNc1ccc(CO)c2sc3ccccc3c(=O)c12 36 AU, CCOc1ccc(Cc2nccc3cc(OCC)c(OCC)cc23)cc1OCC 68 AU, NC(N)=NCCN1CCCCCCC1 32 AU, COc1cccc(OC)c1C(=O)N[C@@H]1C(=O)N2[C@@H]1SC(C)(C)[C@@H]2C(=O)O 32 AU, O=C(CCBr)N1CCN(C(=O)CCBr)CC1 92 AU, Oc1c(Cl)cc(Cl)cc1Sc1cc(Cl)cc(Cl)c1O 24 AU, O=C(O)c1cc(O)c(O)c(O)c1 100 AU, COc1ccc(C(=O)c2ccccc2O)c(O)c1 92 AU, Cc1c(C(N)=O)cc([N+](=O)[O-])cc1[N+](=O)[O-] 68 AU, NS(=O)(=O)c1cc2c(cc1Cl)NC(CSCc1ccccc1)=NS2(=O)=O 88 AU, CCN1CCCC(OC(=O)C(c2ccccc2)c2ccccc2)C1 (centres undefined) 64 AU, CC(=O)OCC(=O)[C@@]1(O)[C@H](OC(C)=O)C[C@H]2[C@@H]3CCC4=CC(=O)C=C[C@]4(C)[C@@]3(F)[C@@H](O)C[C@@]21C 96 AU, Nc1ncnc2c1ncn2[C@@H]1O[C@H](CO)[C@@H](O)[C@H]1O 112 AU, CO[C@@]1(NC(=O)C(C(=O)O)c2ccc(O)cc2)C(=O)N2C(C(=O)O)=C(CSc3nnnn3C)CO[C@@H]21 (some centres undefined) 32 AU, OC(CCN1CCCCC1)(c1ccccc1)c1ccccc1 36 AU, CC(=O)NCCCCCC(=O)O 76 AU, CC1(C)OC(=O)NC1=O 64 AU, CCCCC(CC)CN1CN(CC(CC)CCCC)CC(C)(N)C1 (centres undefined) 88 AU, COC(=O)[C@H](Cc1ccccc1)NC(=O)[C@@H](N)CC(=O)O (H-Asp-Phe-OMe) 36 AU
